Source: PubChem BioAssay (National Center for Advancing Translational Sciences (NCATS))
WRN helicase inh: blocks human WRN helicase | AID 651768 | WRN helicase unwinding, fluorescent forked duplex, kinetic | Q14191 | 360,000 compounds, 0.46% hits | Potency, µM (titrated, usually from 114 µM), inactives show at the highest dose activity change, negative = inhibition, actives largely listed as inhibitors; also: potency is read from the fitted curve at half-maximal effect; % is scaled to controls: 0 for no effect and ±100 for the full control effect; nearly all actives have a fitted effect of over 55% in size
Target sequence (Q14191 whole entry, looked up): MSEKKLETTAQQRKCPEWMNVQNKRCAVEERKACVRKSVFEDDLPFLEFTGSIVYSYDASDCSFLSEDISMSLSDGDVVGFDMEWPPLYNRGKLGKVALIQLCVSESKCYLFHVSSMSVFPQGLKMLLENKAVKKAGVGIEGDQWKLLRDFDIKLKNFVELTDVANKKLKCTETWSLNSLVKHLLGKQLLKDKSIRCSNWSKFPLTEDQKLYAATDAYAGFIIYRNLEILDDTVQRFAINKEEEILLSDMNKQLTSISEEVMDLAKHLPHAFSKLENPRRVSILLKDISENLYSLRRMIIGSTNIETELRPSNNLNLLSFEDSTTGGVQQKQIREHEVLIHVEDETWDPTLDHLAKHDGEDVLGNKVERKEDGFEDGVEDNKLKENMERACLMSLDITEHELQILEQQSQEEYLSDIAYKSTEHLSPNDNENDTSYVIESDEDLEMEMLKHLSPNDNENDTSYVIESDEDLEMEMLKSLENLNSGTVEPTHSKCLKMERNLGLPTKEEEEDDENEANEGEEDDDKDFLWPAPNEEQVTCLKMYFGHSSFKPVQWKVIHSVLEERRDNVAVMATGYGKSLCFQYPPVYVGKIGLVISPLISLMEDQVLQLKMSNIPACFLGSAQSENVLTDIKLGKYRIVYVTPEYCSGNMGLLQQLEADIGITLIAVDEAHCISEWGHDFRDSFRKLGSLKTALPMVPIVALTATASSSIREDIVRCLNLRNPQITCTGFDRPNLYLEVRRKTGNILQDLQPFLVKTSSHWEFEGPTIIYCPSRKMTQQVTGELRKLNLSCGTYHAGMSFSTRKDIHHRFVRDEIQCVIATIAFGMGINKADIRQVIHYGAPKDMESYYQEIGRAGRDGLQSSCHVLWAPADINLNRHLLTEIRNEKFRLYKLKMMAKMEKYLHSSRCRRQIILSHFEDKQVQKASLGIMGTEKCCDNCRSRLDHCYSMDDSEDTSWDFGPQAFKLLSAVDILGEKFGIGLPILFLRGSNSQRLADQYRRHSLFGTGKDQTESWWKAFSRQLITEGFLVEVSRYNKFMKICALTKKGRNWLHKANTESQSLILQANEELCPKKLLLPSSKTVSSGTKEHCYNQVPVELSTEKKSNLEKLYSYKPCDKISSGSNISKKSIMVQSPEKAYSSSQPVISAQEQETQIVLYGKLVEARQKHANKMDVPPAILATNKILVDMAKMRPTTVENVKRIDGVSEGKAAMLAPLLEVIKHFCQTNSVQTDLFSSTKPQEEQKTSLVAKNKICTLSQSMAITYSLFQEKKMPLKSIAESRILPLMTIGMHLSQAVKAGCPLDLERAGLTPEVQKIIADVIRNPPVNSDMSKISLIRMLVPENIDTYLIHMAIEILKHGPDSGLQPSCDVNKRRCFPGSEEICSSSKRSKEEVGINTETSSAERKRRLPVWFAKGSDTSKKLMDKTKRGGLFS
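WRN at 20 nM final was preincubated with compound for 15 min at room temperature; reaction started with 100 nM forked duplex oligonucleotide carrying fluorophore and quencher plus 2 mM ATP (final). Unwinding followed kinetically by red fluorescence (ex 525/em 598 nm).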
POLI inh: inhibitors of human DNA polymerase iota | Potency, µM (doses to about 115 µM), for inactives: top-dose activity, negative = inhibition, most hits filed as inhibitors | AID 588590 | Pol iota fluorescent replication assay, 10 min | Q9UNA4 | 390,000 compounds, 1% hits; also: potency is read from the fitted curve at half-maximal effect
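Pol iota at 10 nM preincubated 15 min with compounds at room temperature; reaction started with fluorescent substrate, 50 nM final. Fluorescence read kinetically at 0 and 10 min; buffer-only wells as negative control.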
FEN1 inhibitor: human FEN1 inhibition; P39748; Recombinant FEN1 flap cleavage, fluorescence, 15 min; Potency, µM (highest dose often 114 µM), for inactives: at the highest dose activity change, negative = inhibition, hits mostly inhibitors; 390,000 compounds, 0.35% hits; AID 588795; also: potency is read from the fitted curve at half-maximal effect; % is scaled to controls: 0 for no effect and ±100 for the full control effect; nearly all actives have a fitted effect of over 65% in size
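Nuclease activity of 10 nM FEN1 was measured after 15 min of room-temperature exposure to titrated compounds, by adding 50 nM flap substrate and reading plates at 0 and 15 min.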
Pol kappa inh-1: inhibitors of human DNA polymerase kappa; Potency, µM (highest dose often 107 µM), inactives show at the highest dose activity, negative = inhibition, hits mostly inhibitors; 400,000 compounds, 0.53% hits; Q9UBT6; purified Pol kappa, fluorescent DNA synthesis assay, 10 min; also: potency is read from the fitted curve at half-maximal effect; % is scaled to controls: 0 for no effect and ±100 for the full control effect
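10 nM Pol kappa was preincubated with compounds for 15 min at room temperature. Reaction started with 50 nM (final) substrate. Fluorescence read kinetically at 0 and 10 min.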
Pol beta inh: inhibitors of human DNA polymerase beta; Pol beta primer extension/strand displacement, fluorescence kinetic; Potency, µM (titrated, usually from 114 µM), inactives show at the top dose activity change, negative = inhibition, hits mostly inhibitors; 340,000 compounds, 1.3% hits; AID 485314; also: potency is read from the fitted curve at half-maximal effect; % is scaled to controls: 0 for no effect and ±100 for the full control effect
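Human Pol beta at 10 nM; strand-displacement substrate 50 nM final. Compound exposure 15 min at room temperature before start, reaction 10 min at room temperature.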
Pol eta inh-1: inhibitors of human DNA polymerase eta; recombinant Pol eta, fluorescent DNA replication assay; Potency, µM (doses to about 114 µM), for inactives: at the highest dose activity change, negative = inhibition, actives largely listed as inhibitors; 390,000 compounds, 1.2% hits; AID 588591; also: potency is read from the fitted curve at half-maximal effect; % is scaled to controls: 0 for no effect and ±100 for the full control effect
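Fluorescent replication assay: 50 nM final substrate added after a 15 min room-temperature compound preincubation with 10 nM enzyme. Signal taken at 0 min and again at 10 min.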
GALK inh confirm: galactokinase (human) inhibition, confirmation | shares compounds with Pol eta inh-1 | purified GALK, Kinase-Glo ATP depletion luminescence | Potency, µM (highest dose often 115 µM), inactives show top-dose activity, negative = inhibition, actives largely listed as inhibitors | 150 compounds, 70% hits | AID 2015
GALK redox cs: generates H2O2 by redox cycling, flagging GALK artifacts | Phenol red-HRP H2O2 redox cycling, absorbance 600 nm | 150 compounds, 40% hits | AID 2035 | shares compounds with Pol eta inh-1 | Potency, µM (series often up to 115 µM), without a hit: top-dose activity change, negative = H2O2 signal, hits mostly inhibitors
HEK293 viability: HEK-293 cytotoxicity, GALK inhibitor secondary; shares compounds with Pol eta inh-1; HEK-293 viability, ATP luminescence (CellTiter-Glo), 24/48 h; Potency, µM (titrated, usually from 46.1 µM), without a hit: at the highest dose activity change, negative = cytotoxicity, usual class: inhibitors; 170 compounds, 10% hits; AID 2547; also: potency is read from the fitted curve at half-maximal effect; % is scaled to controls: 0 for no effect and ±100 for the full control effect
Pol kappa inh-2: confirmation of human DNA polymerase kappa inhibitors; purified Pol-kappa, fluorescent strand-displacement substrate; Potency, µM, usual class: inhibitors; AID 720501; 920 compounds, 76% hits; shares compounds with Pol eta inh-1; also: potency is read from the fitted curve at half-maximal effect
Pol eta inh-2: Pol eta (human) inhibition, cherry-pick confirmation; shares compounds with Pol eta inh-1; Pol eta primer extension, TAMRA/BHQ fluorescence, 10 min; Potency, µM, most hits filed as inhibitors; 2,600 compounds, 64% hits; AID 720502; also: potency is read from the fitted curve at half-maximal effect
* = called active by the depositor; u = inconclusive; x = no result shown; [ ] = remark or other dose. Most compounds without a hit are left out; they make up all but 2.4% or so of the library. Calls follow the shape of the dose curve; as a rule, active = well fitted curve in the direction sought with a large enough effect; inconclusive = small, poorly fitted or top-dose-only effect, or another doubt; inactive = no such curve, though single readings can be large; an effect the other way counts as inactive or inconclusive.

SMILES	WRN helicase inh	POLI inh	FEN1 inhibitor	Pol kappa inh-1	Pol beta inh	Pol eta inh-1	Pol eta inh-2	others
O=C1C2C3C=CC(CC3)C2C(=O)N1/N=C/c1ccc(O)c(O)c1 (stereo not drawn)	-15%[57.1 µM]	u	6%	u	u	4µM*	u
CC(=C/c1ccco1)/C=N/NC(=O)Cc1cccn1C	-13%[11.6 µM]	56µM*	12%	u	9%	u	x	Pol kappa inh-2=42*
O=C1CCCC2=C1C(c1ccc(Cl)cc1)N=C(Nc1nc3ccccc3o1)N2 (stereo not drawn)	x	-6%	-16%	1%	x	x	x	HEK293 viability=13%
COc1ccc(Cl)cc1NC(=O)Cn1c(=O)n2nc(-c3ccccc3)nc2c2ccccc21	x	29%	20%	-7%	16%	-4%	x
CCOc1ccc(C(=O)Nc2cc(NC(=O)c3ccc(OCC)c(Cl)c3)cc(C(=O)O)c2)cc1Cl	-14%[11.6 µM]	u	u	-1%	18µM*	32µM*	x	Pol kappa inh-2=21*
CC1CCN(S(=O)(=O)c2ccc3[nH]c(=O)c(=O)[nH]c3c2)CC1	5%	3%[58.9 µM]	3%	-18%	24%	-12%	x
O=C(COC(=O)c1ccc(Br)o1)NCCc1ccccc1	8%	23%	-3%	-9%	-5%	-11%	x
CCOc1cc(CNCc2ccccc2)ccc1OCc1ccc(Cl)cc1	3%	-17%	-4%	5%	4%	-25%	x
N=C1/C(=C/c2ccc(Br)o2)C(=O)N=C2SC(CC(=O)N3CCCC3)=NN12	50µM*	18µM*	u	35µM*	8.9µM*	8.9µM*	38*
COc1ccc(C(=O)Nc2nnc(SCc3cc(=O)n4cccc(C)c4n3)s2)cc1	x	-9%	1%	3%[60.1 µM]	-1%	-11%	x
Cc1cc(Cl)n2c(nc3cc(F)c(F)cc32)c1C#N	-11%[11.6 µM]	6.3µM*	-7%	-1%	50µM*	56µM*	u
Cc1ccc(OCC(=O)Nc2nnc(S(=O)(=O)N3CCC(C)CC3)s2)cc1	-19%	u	0%	u	u	u	85*
C[C@@H](C(=O)Nc1nc(-c2ccccn2)cs1)N1C(=O)C2CCCCC2C1=O (stereo partly drawn)	u	7.1µM*	18%	-15%	13µM*	13µM*	u
CCNS(=O)(=O)c1ccc2nc(NC(=O)c3cccnc3)sc2c1	-5%	9%	-16%	-11%	0%	-10%	x
COc1ccc(CNc2nc(NCc3ccc(OC)cc3)c3ncn(C4CCCCC4)c3n2)cc1	x	x	x	7%[60.1 µM]	x	x	x
CC(=O)c1ccc(S(=O)(=O)Nc2ccc(C(=O)NCC(c3ccco3)N3CCCC3)cc2)cc1 (stereo not drawn)	-1%[11.6 µM]	x	x	x	x	20µM*	u	Pol kappa inh-2=u
CCOc1cc(/C=N/n2c(COc3ccccc3)n[nH]c2=S)ccc1O	4%	17%	5%	8%	2%	-18%	x
COc1ccc(NC(=O)c2ccco2)cc1NC(=O)c1cc(Cl)ccc1OC	x	-17%	-22%	-1%	u	89µM*	x	Pol kappa inh-2=42*
CCOC(=O)C1=C(O)/C(=C/c2ccc(-c3ccccc3C(=O)O)o2)SC1=Nc1ccc(OC)cc1	u	u	u	-40%	u	10µM*	43*
O=C1CSC(=S)N1/N=C/C=C/c1ccccc1	-28%	20µM*	-10%	u	28µM*	14µM*	u
O=c1cc(-c2cc(O)c(O)c(O)c2)oc2cc(O)cc(O)c12	x	x	x	0.4µM*	x	x	x	GALK inh confirm=42µM*;GALK redox cs=-1%;HEK293 viability=-2%
Cc1cccc(CCNC(=O)c2ccc3c(c2)nc2n3CCCCC2)c1	x	-3%	-19%	-5%[60.1 µM]	7%	-12%	x
O=C(CSc1ncn[nH]1)N1N=C2/C(=C/c3ccccc3)CCCC2C1c1ccccc1 (stereo not drawn)	-7%	14%	-19%	-8%[60.1 µM]	-26%[57.1 µM]	-16%	x
Oc1ccccc1/C=N/Nc1nn[nH]n1	6%	31%	13%	6%	-2%	-5%	x
O=C(Nc1nnc(C2CC2)s1)C1CC(=O)N(c2ccc3c(c2)OCCO3)C1 (stereo not drawn)	-26%[57.1 µM]	45µM*	11%	u	u	20µM*	u
SMILES	WRN helicase inh	POLI inh	FEN1 inhibitor	Pol kappa inh-1	Pol beta inh	Pol eta inh-1	Pol eta inh-2	others
Cc1oc(C(=O)O)cc1CSCc1cc(C(=O)O)c(C)o1	u	u	-7%	u	22µM*	3.2µM*	27*
O=C(Nc1cccc(S(=O)(=O)N2CCOCC2)c1)c1ccc2ccccc2n1	4%	7%	-21%	5%	1%	-6%	x
Cc1ccc(S(=O)(=O)N[C@@H](CO)C(=O)N[C@@H](Cc2ccc(O)cc2)C(=O)O)cc1	-2%	13%	-11%	-15%	-3%	-19%	x
COc1ccc(C(=O)OCc2cc(=O)n3nc(-c4cccs4)sc3n2)cc1	x	u	4%	-7%	u	u	u
COc1ccc(CCSc2n[nH]c(C(C)C)n2)cc1	x	35%	-7%	8%	x	x	x
O=C(CCC(=O)c1cccs1)NCCc1ccc(F)cc1	-8%	15%	8%	-8%	x	1%	x
